KDM5B inh = inhibitors of human KDM5B histone demethylase. KDM5B demethylase, FDH-coupled NADH fluorescence (FDH is formaldehyde dehydrogenase). Potency, µM (top dose mostly 57.7 µM), usual class: inhibitors. 220,000 tested, 2.6% active. AID 1347165; further: potency means the concentration at half of the fitted maximal effect; 0% is about no effect; nearly all actives have a fitted effect of over 70% in size
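Measured: NADH fluorescence change, 30 min, RT. System: KDM5BΔAP 200 nM final, H3K4me3 peptide, α-KG, Fe(II), ascorbate, NAD⁺ plus FDH, pH 7.5 HEPES. Compounds: titrated, 10 min pre-incubation with enzyme.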
HEK293 viab = cell viability loss counter-screen. HEK-293-SNCA-luc viability, GF-AFC fluorescence, 24 h. Potency, µM (doses to about 57.1 µM), for the others: top-dose activity change, negative = cytotoxicity, hits mostly cytotoxic. 150,000 tested, 0.12% active. AID 1671193;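 further: potency means the concentration at half of the fitted maximal effect; 0% = DMSO-treated cells and -100% = medium-only wells without cells; nearly all actives have a fitted effect of over 30% in size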
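Cytotoxicity counterscreen: after 24 h compound treatment of genome-edited SNCA-luciferase HEK-293 cells, live-cell protease substrate GF-AFC read by fluorescence after 30 min; activity scaled between DMSO (0%) and medium-only (-100%), curves Hill-fitted.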
SNCA expr inh = reduces expression of the alpha-synuclein gene; HEK-293 SNCA-luciferase knock-in, luminescence, 24 h; Potency, µM (top dose mostly 57.2 µM), inactives show top-dose activity change, negative = inhibition, hits mostly inhibitors; 140,000 tested, 0.17% active;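 further: potency means the concentration at half of the fitted maximal effect; plate controls were DMSO cells for no effect and cell-free wells for full effect; nearly all actives have a fitted effect of over 45% in size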
IP6K1 inh = inhibitors of human IP6K1 | AID 1645851 | activity change, % (series mostly up to about 58 µM) | IP6K1 kinase, ADP-Glo luminescence, 2 h; active compounds read low | 140,000 tested, 0.81% active | Q92551; in the data active means activity change below about -25%; further: on the % scale 0 is the no-effect control and ±100 the full control effect
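ADP-Glo luminescence measures ADP made by human IP6K1 during a 2 h RT reaction with ATP/IP6 (mix at 1.3 mM/130 uM); top library doses 57.5 and 19.1 uM final.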
* marks the source's active call; other numbers are inactive results; i = inactive; ? = inconclusive; / = no result given; ! = not confirmed by another sample; [ ] = dose if it differs, or a comment. Sampled rows, rich in hits. Any-hit rate of the full collection: about 3%. Unless noted, the call rests on the fitted dose curve; in most records, active means well fitted curve in the direction sought with a large enough effect; inconclusive means small, poorly fitted or top-dose-only effect, or another doubt; inactive means no such curve, though single readings can be large; an effect the other way counts as inactive or inconclusive.

SMILES	KDM5B inh	HEK293 viab	SNCA expr inh	IP6K1 inh
N#C/C(=C/c1ccccc1Cl)c1nc2ccccc2c(=O)[nH]1	i	2%	12%	5
Cc1noc(-c2ccc3c(c2)OCO3)c1C(=O)NCCSCc1ccco1	?	12%	-4%	-11
COc1ccccc1N1CCCc2ncc(C(=O)N3CCCC[C@@H]3Cc3ccccc3)cc21	25µM*	-13%	7%	3
Cn1ncc2c(C(=O)NCc3ccc(F)c(F)c3)cc(-c3cccc(F)c3)nc21	/	/	/	9
Cc1nn2c(c1-c1ccccc1Oc1ccccc1)N(C(=O)c1ccc(F)cc1)CCC2	i	-9%[87.6 µM]	?	12
O=C(Nc1nn(-c2cccc(F)c2)c2cccc(N3CCOC3=O)c12)C1CCC1	28µM*	-4%	35%	6
Cn1ncc2c(C(=O)Nc3cccc(F)c3)cc(-c3ccccc3C(F)(F)F)nc21	/	/	/	8
CN(C)c1ccc(-c2nnnn2[C@H]2CO[C@H]3[C@@H]2OC[C@@H]3NC(=O)Nc2ccc(Oc3ccccc3)cc2)cc1	13µM*	-8%	?	4
COc1ccccc1Nc1ccnc(N2CCC(NC(=O)NC3CCCC3)CC2)n1	/	-5%[12.5 µM]	14%	-1
CN(C)C(=O)c1ccc2cc[nH]c2n1	126µM*	?	?	-3
Cc1cccc(-c2cccc(CCOc3cnc4c(ccn4CC(=O)O)c3)c2)c1	32µM*	-2%[87.6 µM]	4%[87.6 µM]	-10
Cc1ccc(CNC(=O)c2sc3ncnc(N(C)C4CCCCC4)c3c2C)cc1	i	-4%	?	-6
CN1CCC2(C1)CN(CC1CCOCC1)c1ccc(C(=O)Nc3ccccc3)cc12 (stereo not given)	?	-7%[87.6 µM]	?	-2
Cc1cccc(-c2cccc(CN3CCC(NC(=O)Cc4cccc(Cl)c4)CC3)c2)c1	/	?	?	-10
COc1ccccc1-c1nc(C(=O)NCc2ccc(F)cc2)n2ccccc12	79µM*	-1%	18%	-18
Cc1nn(-c2ccccc2)c2c1C(C)N(CC1CN([S+](=O)([O-])c3cccc(C(F)(F)F)c3)C1)C2=O (stereo not given)	/	/	/	15
Cc1ccsc1-c1[nH]nc2ncc(-c3ccccc3F)nc12	i	-8%[87.6 µM]	-8%[87.6 µM]	17
O=C1COc2ccc(Nc3ccccc3)nc2CN1CCOc1ccccc1	40µM*	-13%[87.6 µM]	-15%[87.6 µM]	-8
Cc1cccc(NC(=O)N2CCc3c(c4cc(F)ccc4n3C)C2)c1	32µM*	-8%	29%	0
COc1ccccc1-c1nnc([C@H]2CCN(Cc3ccccc3O)C2)o1	?	-1%[87.6 µM]	-1%[87.6 µM]	15
CN1CCC(N2CC[C@H](c3nc4ccc(C#N)cc4[nH]3)C2)CC1	35µM*	-1%[87.6 µM]	-19%[87.6 µM]	-11
CN(C)c1cc(=O)c2ccnc(-c3ccccc3Oc3ccccc3)c2o1	35µM*	7%[87.6 µM]	111%[87.6 µM]	-11
CCCCCNC(=O)Cc1csc2nc(C)c(-c3cc(C)n(-c4cccc(C)c4C)n3)c(=O)n12	32µM*	-14%	-20%	23
CC(C)C[C@@H]1N[C@H](C(=O)O)Cc2cn(CC3CC3)c3cccc1c23	32µM*	-11%[87.6 µM]	-11%[87.6 µM]	-21
COc1ccccc1OCCNC(=O)c1ccc(Cn2ccn3nc4c(c3c2=O)CCCC4)cc1	25µM*	-23%	-22%	32
SMILES	KDM5B inh	HEK293 viab	SNCA expr inh	IP6K1 inh
COc1ccccc1-n1nc(-c2c(C)nc3scc(CC(=O)NCc4ccccc4)n3c2=O)cc1C	25µM*	-15%	3%	7
CN(C)c1ccc(-c2nnc([C@H]3CCN(Cc4ccccc4)C3)o2)cc1	?	-6%[87.6 µM]	28%[87.6 µM]	27
COc1ccc(-c2nc3c(c(=O)[nH]2)CCN(C(=O)c2ccc(OC)cc2OC)C3)cc1	?	-8%	6%	9
CNC(=O)c1ccc2c(c1)C1(CCN(CC3CC3)C1)CN2Cc1ccccc1 (stereo not given)	35µM*	3%[87.6 µM]	14%[87.6 µM]	-3
Cc1ccc2nc(C3CCN(Cc4ccc(-c5cccs5)cc4)CC3)[nH]c(=O)c2c1	28µM*	-22%	?	-1
Cn1nc(C(=O)N2CC[C@@](C)(O)[C@@H](O)C2)cc1-c1cccs1	i	3%	11%	12
COc1ccc(/C(O)=C2\C(=O)C(=O)NC2c2ccc(Cl)cc2)cc1F (stereo not given)	i	/	/	/
NCCCS(N)(=O)=O	i	/	/	/
CC(C)C[C@H](NC(=O)[C@H](CCc1ccccc1)NC(=O)CN1CCOCC1)C(=O)N[C@@H](Cc1ccccc1)C(=O)N[C@@H](CC(C)C)C(=O)[C@@]1(C)CO1	/	?	0.12µM*!	-1
Cc1cc2cc(NC(=O)c3nccnc3N)ccc2[nH]1	i	/	/	/
O=c1c2nc(N3CCC(c4ccccc4)CC3)ccc2ncn1-c1cccnc1	35µM*	-3%[87.6 µM]	9%[87.6 µM]	9
Cn1c(=O)c2[nH]c(-c3cccc(O)c3)nc2n(C)c1=O	i	/	/	/
O=C(NCC1CC1)c1noc(-c2ccc[nH]c2=O)n1	i	12%	33%	9
O=C(Cn1ccn2nc(-c3ccccc3)c(CO)c2c1=O)Nc1cccc(F)c1	18µM*	4%	9%	9
COCCN1C(=O)CS(=O)C12CCN(C(=O)c1cccc3[nH]ccc13)CC2 (stereo not given)	28µM*	8%	14%	8
Cc1noc(C)c1-c1cnc(Nc2ccccc2)c2c1CCO2	35µM*	10%[87.6 µM]	47%[87.6 µM]	-7
Fc1ccccc1-c1nnc(SCc2c(F)c(F)c(F)c(F)c2F)n1C1CC1	i	/	/	/
O=C1NCC2(CCCN(C(=O)CCc3nc4ccccc4[nH]c3=O)C2)O1 (stereo not given)	22µM*	1%	6%	10
COc1nc2nc(CCc3ccccc3)n(C)c2cc1-c1cccc(NC(C)=O)c1	35µM*	?	-27%[87.6 µM]	5
CCN1C(=O)C(NC(=O)C(=O)NCCc2c[nH]c3ccc(Cl)cc23)c2ccccc21 (stereo not given)	i	/	/	/
CC1=C[C@@H](CNS(=O)(=O)c2ccc(Cl)cc2)[C@H](C(C)C)C[C@H]1CC(=O)N1CCOCC1	?	?	?	3
O=C1Cc2c(-c3ccc(N4CCOCC4)cc3)n[nH]c2CN1CCc1ccncc1	22µM*	-2%[87.6 µM]	59%[87.6 µM]	-1
Cc1cc(C[C@@H]2COC[C@@H]2NC(=O)c2ccccc2-c2ccc(F)cc2)on1	i	-4%	6%	-15
COCCN1CC2(CCCN(c3cc(C)c4ccccc4n3)C2)CCC1=O (stereo not given)	28µM*	3%	24%	-4
O=[S+]([O-])(c1cccs1)N1CCN(c2nc3ncccc3o2)CC1	i	19%	5%	-6
Cn1nc(C2CCCNC2)c2c(C(=O)NC3CC3)cc(C3CC3)nc21 (stereo not given)	89µM*	10%	4%	2
COc1ccc(C(=O)NC(C)C(=O)N2CCN(c3ccccn3)CC2)cc1F (stereo not given)	?	-8%	-24%	4
N#Cc1cccc(-c2cn3c(n2)N(C(=O)c2ccco2)CCC3)c1	25µM*	-6%	16%	17
N#Cc1cccc(CN2Cc3[nH]cnc3C[C@H]2C(=O)NCc2ccco2)c1	32µM*	-13%[87.6 µM]	-14%[87.6 µM]	18
Cc1ccc(C2Cn3nnc(-c4noc(-c5cccc(N(C)C)c5)n4)c3CO2)cc1 (stereo not given)	22µM*	-1%	6%	-11

Screens: PubChem, National Center for Advancing Translational Sciences (NCATS)
